Records with an inconclusive call do not appear. A call without a number means that no potency is given here. Active and inactive are the calls of the source. Calls come from the whole dose curve; as a rule, active = well fitted cell-killing curve with a large enough effect; inconclusive = small, poorly fitted or top-dose-only effect; inactive = no such curve, though single readings can be large or run the other way.
Potency is the fitted concentration of half-maximal effect.

The assay can be described thus: Quantitative High-Throughput drug screen in 47 multiple myeloma cell lines against the NCATS MIPE library collection: NCIH929_DSMZ cell viability assay (AID 1918978). Note: nearly all actives have a fitted effect of over 35% in size. The following applies: NCI-H929 myeloma viability, CellTiter-Glo ATP, 48 h; series mostly up to 45.8 µM. An excerpt:
PI: Beverly A. Mock Ph.D.
Laboratory of Cancer Biology and Genetics,
Center for Cancer Research, National Cancer Institute,
National Institute of Health, Bethesda, Maryland
Drug resistance and disease progression are common in multiple myeloma (MM) patients, underscoring the need for new therapeutic combinations. […] We hypothesized that effective combinations would reduce MYC expression and enhance p16 activity. […] These preclinical data identify potentially useful drug combinations for evaluation in drug-resistant MM and reveal potential mechanisms of combined drug sensitivity.
Described herein is the primary MIPE qHTS used to cherrypick compounds. Validated compounds were then further tested for potential synergistic activiy.
[1] Peat TJ, Gaikwad SM, Dubois W, Gyabaah-Kessie N, Zhang S, Gorjifard S, Phyo Z, Andres M, Hughitt VK, Simpson RM, Miller MA, Girvin AT, Taylor A, Williams D, D'Antonio N, Zhang Y, Rajagopalan A, Flietner E, Wilson K, Zhang X, Shinn P, Klumpp-Thomas C, McKnight C, Itkin Z, Chen L, Kazandijian D, Zhang J, Michalowski AM, Simmons JK, Keats J, Thomas CJ, Mock BA. Drug combinations identified by high-throughput screening promote cell cycle transition and upregulate Smad pathways in myeloma. Cancer Lett. 2023 Aug 1;568:216284. doi: 10.1016/j.canlet.2023.216284. Epub 2023 Jun 24. PMID: 37356470; PMCID: PMC10408729.
SEQUENCE No. (e.g., 1, 2, 3, etc.); […] (e.g., Cells, Incubation, Reagent, etc.); VALUE and DESCRIPTION.
1; Cells; 5 uL; white, solid bottom 1536-well Greiner assay plate.
2; Compounds; 23 nL; Kalypsis pin tool (Wako USA) equipped with a 1536-well pin head to transfer to the assay plates.
3; Incubation; 48 hours; 37C incubation.
4; Reagent;5uL; CellTiter Glo (Promega).
5; Detector; 425V; Luminescence; Viewlux PerkinElmer.
NOTES (numbers refer to Sequence numbers above)
1. The cell-based screening methods employed in this study were like those previously published. Briefly, the corresponding myeloma cell lines were screened in 1,536-well plates with 500 cells, 5-uL per well for inhibition of cell viability (assessed by measuring ATP levels with CellTiterGlo).
2. NCATS MIPE 4.0 library of approved and investigational drugs were added using the Kalypsis pin tool. Wells treated with DMSO only for 100% viability and media only for 0% viability were used as controls.
3. The assay plates were covered and incubated for 48 hours in a 37C, 5% CO2 incubator with controlled humidity.
4. After 48 hours, CellTilter-GloTM luminescent substrate mix (Promega) reagent was added to the assay plate and plates we incubated for 5 min at room temperature.
5. Signal was measured as median relative luminescence units on a ViewLux (PerkinElmer) multiplate reader.
[1] Heske CM, Davis MI, Baumgart JT, Wilson K, Gormally MV, Chen L, Zhang X, Ceribelli M, Duveau DY, Guha R, Ferrer M, Arnaldez FI, Ji J, Tran HL, Zhang Y, Mendoza A, Helman LJ, Thomas CJ. Matrix Screen Identifies Synergistic Combination of PARP Inhibitors and Nicotinamide Phosphoribosyltransferase (NAMPT) Inhibitors in Ewing Sarcoma. Clin Cancer Res. 2017 Dec 1;23(23):7301-7311. doi: 10.1158/1078-0432.CCR-17-1121. Epub 2017 Sep 12. PMID: 28899971; PMCID: PMC6636827.
`O=C(O)c1cn(-c2ccc(F)cc2)c2cc(N3CCNCC3)c(F)cc2c1=O`: the Potency result was “inactive”.
Regarding `COc1cc(Nc2c(C#N)cnc3cc(OCCCN4CCN(C)CC4)c(OC)cc23)c(Cl)cc1Cl`, the Potency was 3.72 µM (active).
Take `CC1(C)NC(=O)N(c2ccc([N+](=O)[O-])c(C(F)(F)F)c2)C1=O`: the Potency result is “inactive”.
For `CNC[C@H](O)c1ccc(O)c(O)c1`, the Potency result was “inactive”.
The result for `Oc1ccc2ccccc2c1SSc1c(O)ccc2ccccc12` reads 8.33 µM (active); that for `COc1c2occc2cc2ccc(=O)oc12`, 5.26 µM (active).
`O=C1c2c(O)cc(O)cc2OC(c2ccc(O)c(O)c2)C1O` (stereo not given): the Potency entry is “inactive”.
With `O=C(NCC1CCCCN1)c1cc(OCC(F)(F)F)ccc1OCC(F)(F)F` (stereo not given), the Potency was 9.35 µM (active).
The result for `CC(C)c1ccc2oc3nc(N)c(C(=O)O)cc3c(=O)c2c1` reads “inactive”; that for `COc1cc2c(cc1OC)C1CC(=O)C(CC(C)C)CN1CC2` (stereo not given), “inactive”.
`O=P(O)(O)C(O)(Cn1ccnc1)P(=O)(O)O`: the Potency result was “inactive”.
`CCCCc1ccc2nc(NC(=O)OC)[nH]c2c1`: the Potency is 0.935 µM (active).
`CCOc1cc(CC(=O)N[C@@H](CC(C)C)c2ccccc2N2CCCCC2)ccc1C(=O)O`: the Potency result was “inactive”.
Consider `O=C(O)c1cccc(-c2noc(-c3ccccc3F)n2)c1`, for which the Potency entry is “inactive”.
For the compound `O=Nc1c(-c2c(O)[nH]c3cc(Br)ccc23)[nH]c2ccccc12`, the Potency is 2.64 µM (active).
Regarding `CCOC(=O)C(C)Oc1cccc2c(=O)n(CC(=O)Nc3ccc4c(c3)OCCO4)ccc12` (stereo not given), the Potency result is “inactive”.
`Cc1nc2n(c(=O)c1CCN1CCC(c3noc4cc(F)ccc34)CC1)CCCC2`: the Potency entry was “inactive”.
Take `CCCc1cc(=O)[nH]c(=S)[nH]1`: the Potency result was “inactive”.
With `CC1=C(C)C(=O)C(C(CCCCCC(=O)O)c2ccccc2)=C(C)C1=O` (stereo not given), the Potency entry is “inactive”.
The result for `CC[C@]1(O)C[C@H]2CN(CCc3c([nH]c4ccccc34)[C@@](C(=O)OC)(c3cc4c(cc3OC)N(C=O)[C@H]3[C@@](O)(C(=O)OC)[C@H](OC(C)=O)[C@]5(CC)C=CCN6CC[C@]43[C@@H]65)C2)C1` reads 0.0235 µM (active).
Take `COC(=O)C1=C(C)NC(C)=C(C(=O)OC(C)C)C1c1cccc2nonc12` (stereo not given): the Potency was 2.64 µM (active).
The result for `C=CCc1cc(OC)c(O)c(C(=O)NCCO)c1` reads “inactive”.
For the compound `CN(C)C(=O)[C@H](O)[C@H](Cc1ccccc1)NC(=O)c1cc2cc(Cl)ccc2[nH]1`, the Potency was 1.32 µM (active).
The result for `CCc1nc(N)nc(N)c1-c1ccc(Cl)cc1` reads “inactive”; that for `O=C(OC1C[C@H]2CC[C@@H](C1)[N+]21CCCC1)C(O)(c1ccccc1)c1ccccc1` (stereo not given in full), “inactive”.
For `Cc1nccn1CC1CCc2c(c3ccccc3n2C)C1=O` (stereo not given), the Potency was 26.4 µM (active).
On to `OC(CN1CCN(c2cccc(Cl)c2)CC1)C(c1ccccc1)c1ccccc1` (stereo not given), for which the Potency result was “inactive”.
Regarding `CCOC(=O)C1=C[C@@H](OC(CC)CC)[C@H](NC(C)=O)[C@@H](N)C1`, the Potency result was “inactive”.
On to `O=C(NC(Cc1cc(=O)[nH]c2ccccc12)C(=O)O)c1ccc(Cl)cc1` (stereo not given), for which the Potency result was “inactive”.
The result for `CCCS(=O)c1ccc2nc(NC(=O)OC)[nH]c2c1` (stereo not given) reads “inactive”; that for `CC1Cc2ccccc2N1NC(=O)c1ccc(Cl)c(S(N)(=O)=O)c1` (stereo not given), “inactive”; that for `Cc1ncc([N+](=O)[O-])n1CC(C)O` (stereo not given), 20.9 µM (active).
The result for `CCOC(=O)c1c(C)n(C)c2ccc(O)cc12` reads “inactive”.
The result for `CC1=C(C(=O)O)N2C(=O)[C@@H](NC(=O)[C@H](N)C3=CCC=CC3)[C@H]2SC1` reads “inactive”; that for `N[C@@H](Cc1cc(I)c(Oc2cc(I)c(O)c(I)c2)c(I)c1)C(=O)O`, “inactive”; that for `CN(c1nccc(=O)[nH]1)C1CCN(c2nc3ccccc3n2Cc2ccc(F)cc2)CC1`, 13.2 µM (active).
With `O=C(O)c1cc(=O)c2c(OCC(O)COc3cccc4oc(C(=O)O)cc(=O)c34)cccc2o1`, the Potency result is “inactive”.
For the compound `CC(C)(S)[C@@H](N)C(=O)O`, the Potency entry was “inactive”.
The result for `C[C@H](Cc1ccc(O)c(O)c1)[C@@H](C)Cc1ccc(O)c(O)c1` reads 9.35 µM (active); that for `Cc1ccc(C)c(OCCCC(C)(C)C(=O)O)c1`, 23.5 µM (active).

For the origin of these results see PubChem BioAssay (NCATS).
